# The panel holds about 79,000 compounds, 15% with a hit somewhere; the sample as a whole holds those more often. A number with no mark means an inactive call. Active and inactive are the calls of the source. Rule as the data show it: active = growth inhibition above about 70%; inactive = the rest.
# What was measured:
# [1] = NCI Yeast Anticancer Drug Screen. Data for the rad52 strain (AID 147);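 also: 0% = growth of vehicle-treated control cultures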; conditions: S. cerevisiae rad52 mutant growth inhibition, active compounds read high
# Procedure, shortened: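 Screen used a yeast mutant impaired in DNA repair. After compound exposure, growth was measured. Values reflect inhibition compared with vehicle-treated cells.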
# [2] = NCI Yeast Anticancer Drug Screen. Data for the wt1 strain (AID 149);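 also: 0% = growth of vehicle-treated wt1 cultures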; conditions: S. cerevisiae wt1 strain (SPY 50644) growth inhibition, active compounds read high
# Procedure, shortened: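 Readout: yeast growth inhibition, normalised to vehicle controls, in the wt1 strain exposed to test compounds.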
# [3] = NCI Yeast Anticancer Drug Screen. Data for the rad50EPP+ strain (AID 151);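 also: 0% = growth of vehicle-treated control cultures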; conditions: S. cerevisiae rad50 mutant strain, active compounds read high
# Procedure, shortened: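 Exposing the rad50EPP+ strain to each compound, growth was compared with vehicle-only cultures to give inhibition.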
# [4] = NCI Yeast Anticancer Drug Screen. Data for the rad50 strain (AID 155);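 also: 0% = growth of vehicle-only cultures of the same strain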; conditions: S. cerevisiae rad50 strain growth inhibition, active compounds read high
# Procedure, shortened: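 Compounds were tested on a yeast strain with an engineered DNA damage repair alteration; the reported value is growth inhibition normalised to vehicle treatment.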
# [5] = NCI Yeast Anticancer Drug Screen. Data for the mec2-1 strain (AID 157); conditions: S. cerevisiae mec2-1 strain, active compounds read high
# Procedure, shortened: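 Readout is yeast growth inhibition, normalised to vehicle-treated controls, in the mec2-1 strain exposed to compound.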
# [6] = NCI Yeast Anticancer Drug Screen. Data for the rad14 strain (AID 159);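 also: 0% = growth of vehicle-treated control cultures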; conditions: S. cerevisiae rad14 strain growth inhibition, active compounds read high
# Procedure, shortened: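 Compound-treated yeast with a defined DNA-repair lesion; growth inhibition normalised to vehicle-treated cultures.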
# [7] = NCI Yeast Anticancer Drug Screen. Data for the sgs1 mgt1 strain (AID 161);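 also: 0% = growth of cultures given vehicle only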; conditions: S. cerevisiae sgs1 mgt1 strain, active compounds read high
# Procedure, shortened: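 Compounds are added to genetically altered yeast, and growth is compared with cultures given vehicle alone to give percent inhibition.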
# [8] = NCI Yeast Anticancer Drug Screen. Data for the CLN2oe strain (AID 163);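 also: 0% = growth of vehicle-only control cultures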; conditions: S. cerevisiae CLN2oe strain, active compounds read high
# Procedure, shortened: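 Values reflect how much compound exposure reduced yeast growth, referenced to vehicle-exposed cells. Assay organism is a strain with a defined genetic change affecting cell-cycle control.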
# [9] = NCI Yeast Anticancer Drug Screen. Data for the cln2 rad14 strain (AID 165);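 also: 0% = growth equal to vehicle treated cultures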; conditions: S. cerevisiae cln2 rad14 strain, active compounds read high
# Procedure, shortened: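 Relative to vehicle controls, growth inhibition of compound-treated cln2 rad14 yeast was recorded.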
# [10] = NCI Yeast Anticancer Drug Screen. Data for the bub3 strain (AID 167); conditions: S. cerevisiae bub3 mutant strain, active compounds read high
# Procedure, shortened: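 Growth of a checkpoint-deficient yeast mutant is measured after compound exposure. Values represent inhibition relative to vehicle.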
# [11] = NCI Yeast Anticancer Drug Screen. Data for the wt2 strain (AID 169);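 also: 0% = growth of vehicle-treated yeast cultures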; conditions: S. cerevisiae wt2 strain growth inhibition, active compounds read high
# Procedure, shortened: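 Values express reduction in yeast growth under compound treatment, referenced to vehicle-treated cells.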
# [12] = NCI Yeast Anticancer Drug Screen. Data for the mlh1 strain (AID 171);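 also: 0% = growth of vehicle-treated control cultures of the same strain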; conditions: S. cerevisiae mlh1 strain growth inhibition, active compounds read high
# Procedure, shortened: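 Steps: expose the defined-mutant yeast strain to compound; expose a parallel culture to vehicle; measure growth; express compound effect as inhibition relative to the vehicle culture.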
# [13] = NCI Yeast Anticancer Drug Screen. Data for the sgs1 strain (AID 173);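 also: 0% = growth of vehicle-only control cultures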; conditions: S. cerevisiae sgs1 mutant, active compounds read high
# Procedure, shortened: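 Treat defined-mutant yeast with compound; measure growth; calculate inhibition relative to vehicle-treated cells.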
# [14] = NCI Yeast Anticancer Drug Screen. Data for the mlh1 rad18 strain (AID 175); conditions: S. cerevisiae mlh1 rad18 strain growth inhibition, active compounds read high
# Procedure, shortened: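 Test agents were incubated with a yeast strain of defined genotype (DNA damage repair defect). Inhibition of growth was derived by comparison with vehicle-exposed cultures.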
# [15] = NCI Yeast Anticancer Drug Screen. Data for the rad18 strain (AID 177); conditions: S. cerevisiae rad18 mutant growth inhibition, active compounds read high
# Procedure, shortened: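 A genetically defined yeast mutant impaired in DNA damage repair was treated with test compounds, then its growth was measured against cultures receiving vehicle alone.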
# [16] = at 5.0 µM (retest, dose inferred, filed as 0.5)
# [17] = at 50.0 µM (retest, dose inferred, filed as 5.0)
structure (smiles),measurement,setting,value
CCCCCCCCCCCCCCCCCCNC(=S)/N=C\C1=C(O)c2ccccc2C1=O,growth inhibition,[1]; at 1.2 µM,17%
same,growth inhibition,[1]; at 3.7 µM,4%
same,growth inhibition,[1]; at 11.0 µM,12%
same,growth inhibition,[1]; at 33.0 µM,17%
same,growth inhibition,[1]; at 100.0 µM,19%
same,growth inhibition,[2]; at 1.2 µM,-44%
same,growth inhibition,[2]; at 3.7 µM,-2%
same,growth inhibition,[2]; at 11.0 µM,-5%
same,growth inhibition,[2]; at 33.0 µM,-5%
same,growth inhibition,[2]; at 100.0 µM,-3%
same,growth inhibition,[3]; at 1.2 µM,-6%
same,growth inhibition,[3]; at 3.7 µM,7%
same,growth inhibition,[3]; at 11.0 µM,26%
same,growth inhibition,[3]; at 33.0 µM,42%
same,growth inhibition,[3]; at 100.0 µM,60%
same,growth inhibition,[4]; at 1.2 µM,-1%
same,growth inhibition,[4]; at 3.7 µM,0%
same,growth inhibition,[4]; [16],5%
same,growth inhibition,[4]; at 11.0 µM,0%
same,growth inhibition,[4]; at 33.0 µM,4%
same,growth inhibition,[4]; [17],86% (active)
same,growth inhibition,[4]; at 50.0 µM,60%
same,growth inhibition,[4]; at 100.0 µM,9%
same,growth inhibition,[5]; at 1.2 µM,-3%
same,growth inhibition,[5]; at 3.7 µM,-1%
same,growth inhibition,[5]; [16],-16%
same,growth inhibition,[5]; at 11.0 µM,-5%
same,growth inhibition,[5]; at 33.0 µM,2%
same,growth inhibition,[5]; [17],37%
same,growth inhibition,[5]; at 50.0 µM,36.7%
same,growth inhibition,[5]; at 100.0 µM,2%
same,growth inhibition,[6]; at 1.2 µM,0%
same,growth inhibition,[6]; at 3.7 µM,3%
same,growth inhibition,[6]; at 11.0 µM,7%
same,growth inhibition,[6]; at 33.0 µM,10%
same,growth inhibition,[6]; at 100.0 µM,11%
same,growth inhibition,[7]; [16],-13%
same,growth inhibition,[7]; [17],18%
same,growth inhibition,[7]; at 50.0 µM,71% (active)
same,growth inhibition,[8]; at 1.2 µM,-10%
same,growth inhibition,[8]; at 3.7 µM,-7%
same,growth inhibition,[8]; at 11.0 µM,-5%
same,growth inhibition,[8]; at 33.0 µM,-13%
same,growth inhibition,[8]; at 100.0 µM,-4%
same,growth inhibition,[9]; [16],33%
same,growth inhibition,[9]; [17],-10%
same,growth inhibition,[9]; at 50.0 µM,25.7%
same,growth inhibition,[10]; at 1.2 µM,-5%
same,growth inhibition,[10]; at 3.7 µM,-9%
same,growth inhibition,[10]; [16],-2%
same,growth inhibition,[10]; at 11.0 µM,-4%
same,growth inhibition,[10]; at 33.0 µM,-3%
same,growth inhibition,[10]; [17],84% (active)
same,growth inhibition,[10]; at 50.0 µM,69.7%
same,growth inhibition,[10]; at 100.0 µM,52%
same,growth inhibition,[11]; at 1.2 µM,-2%
same,growth inhibition,[11]; at 3.7 µM,-2%
same,growth inhibition,[11]; at 11.0 µM,1%
same,growth inhibition,[11]; at 33.0 µM,13%
same,growth inhibition,[11]; at 100.0 µM,36%
same,growth inhibition,[12]; at 1.2 µM,-1%
same,growth inhibition,[12]; at 3.7 µM,-1%
same,growth inhibition,[12]; at 11.0 µM,-3%
same,growth inhibition,[12]; at 33.0 µM,-2%
same,growth inhibition,[12]; at 100.0 µM,-1%
same,growth inhibition,[13]; at 1.2 µM,0%
same,growth inhibition,[13]; at 3.7 µM,6%
same,growth inhibition,[13]; at 11.0 µM,13%
same,growth inhibition,[13]; at 33.0 µM,15%
same,growth inhibition,[13]; at 100.0 µM,30%
same,growth inhibition,[14]; [16],-13%
same,growth inhibition,[14]; [17],63%
same,growth inhibition,[14]; at 50.0 µM,53%
same,growth inhibition,[15]; at 1.2 µM,8%
same,growth inhibition,[15]; at 3.7 µM,11%
same,growth inhibition,[15]; at 11.0 µM,22%
same,growth inhibition,[15]; at 33.0 µM,30%
same,growth inhibition,[15]; at 100.0 µM,26%
O=C(NCCCCCN1CCC2(CCCCC2)CC1)C(C1CCCCC1)C1CCCCC1,growth inhibition,[1]; at 1.2 µM,23%
same,growth inhibition,[1]; at 3.7 µM,5%
same,growth inhibition,[1]; at 11.0 µM,65%
same,growth inhibition,[1]; at 33.0 µM,100% (active)
same,growth inhibition,[1]; at 100.0 µM,97% (active)
same,growth inhibition,[2]; at 1.2 µM,-63%
same,growth inhibition,[2]; at 3.7 µM,-5%
same,growth inhibition,[2]; at 11.0 µM,6%
same,growth inhibition,[2]; at 33.0 µM,85% (active)
same,growth inhibition,[2]; at 100.0 µM,98% (active)
same,growth inhibition,[3]; at 1.2 µM,-1%
same,growth inhibition,[3]; at 3.7 µM,0%
same,growth inhibition,[3]; at 11.0 µM,3%
same,growth inhibition,[3]; at 33.0 µM,10%
same,growth inhibition,[3]; at 100.0 µM,99% (active)
same,growth inhibition,[4]; at 1.2 µM,-1%
same,growth inhibition,[4]; at 3.7 µM,11%
same,growth inhibition,[4]; [16],-7%
same,growth inhibition,[4]; at 11.0 µM,46%
same,growth inhibition,[4]; at 33.0 µM,97% (active)
same,growth inhibition,[4]; [17],99% (active)
same,growth inhibition,[4]; at 50.0 µM,99.5% (active)
same,growth inhibition,[4]; at 100.0 µM,99% (active)
same,growth inhibition,[5]; at 1.2 µM,22%
same,growth inhibition,[5]; at 3.7 µM,-5%
same,growth inhibition,[5]; [16],-22%
same,growth inhibition,[5]; at 11.0 µM,42%
same,growth inhibition,[5]; at 33.0 µM,100% (active)
same,growth inhibition,[5]; [17],98% (active)
same,growth inhibition,[5]; at 50.0 µM,99.3% (active)
same,growth inhibition,[5]; at 100.0 µM,98% (active)
same,growth inhibition,[6]; at 1.2 µM,11%
same,growth inhibition,[6]; at 3.7 µM,49%
same,growth inhibition,[6]; at 11.0 µM,98% (active)
same,growth inhibition,[6]; at 33.0 µM,99% (active)
same,growth inhibition,[6]; at 100.0 µM,99% (active)
same,growth inhibition,[7]; [16],-15%
same,growth inhibition,[7]; [17],99% (active)
same,growth inhibition,[7]; at 50.0 µM,99.6% (active)
same,growth inhibition,[8]; at 1.2 µM,-4%
same,growth inhibition,[8]; at 3.7 µM,4%
same,growth inhibition,[8]; at 11.0 µM,78% (active)
same,growth inhibition,[8]; at 33.0 µM,99% (active)
same,growth inhibition,[8]; at 100.0 µM,99% (active)
same,growth inhibition,[9]; [16],70% (active)
same,growth inhibition,[9]; [17],99% (active)
same,growth inhibition,[9]; at 50.0 µM,98.8% (active)
same,growth inhibition,[10]; at 1.2 µM,-2%
same,growth inhibition,[10]; at 3.7 µM,2%
same,growth inhibition,[10]; [16],-17%
same,growth inhibition,[10]; at 11.0 µM,80% (active)
same,growth inhibition,[10]; at 33.0 µM,99% (active)
same,growth inhibition,[10]; [17],100% (active)
same,growth inhibition,[10]; at 50.0 µM,99.2% (active)
same,growth inhibition,[10]; at 100.0 µM,99% (active)
same,growth inhibition,[11]; at 1.2 µM,-1%
same,growth inhibition,[11]; at 3.7 µM,3%
same,growth inhibition,[11]; at 11.0 µM,45%
same,growth inhibition,[11]; at 33.0 µM,99% (active)
same,growth inhibition,[11]; at 100.0 µM,99% (active)
same,growth inhibition,[12]; at 1.2 µM,0%
same,growth inhibition,[12]; at 3.7 µM,7%
same,growth inhibition,[12]; at 11.0 µM,76% (active)
same,growth inhibition,[12]; at 33.0 µM,99% (active)
same,growth inhibition,[12]; at 100.0 µM,94% (active)
same,growth inhibition,[13]; at 1.2 µM,2%
same,growth inhibition,[13]; at 3.7 µM,24%
same,growth inhibition,[13]; at 11.0 µM,86% (active)
same,growth inhibition,[13]; at 33.0 µM,99% (active)
same,growth inhibition,[13]; at 100.0 µM,98% (active)
same,growth inhibition,[14]; [16],-3%
same,growth inhibition,[14]; [17],99% (active)
same,growth inhibition,[14]; at 50.0 µM,99.5% (active)
same,growth inhibition,[15]; at 1.2 µM,8%
same,growth inhibition,[15]; at 3.7 µM,11%
same,growth inhibition,[15]; at 11.0 µM,69%
same,growth inhibition,[15]; at 33.0 µM,100% (active)
same,growth inhibition,[15]; at 100.0 µM,98% (active)

# Source: PubChem BioAssay (NCI)
